Results filed as inconclusive are left out. Calls of active or inactive are those of the source. Calls follow the shape of the dose curve; as a rule, active = well fitted cell-killing curve with a large enough effect; inconclusive = small, poorly fitted or top-dose-only effect; inactive = flat fitted curve, though single readings scatter.
Assay: qHTS of pediatric cancer cell lines to identify multiple opportunities for drug repurposing: Primary screen for BT-12 cells (AID 1347101); also: nearly all actives have a fitted effect of over 25% in size
Conditions: BT-12 viability, CellTiter-Glo luminescence, 48 h; series mostly up to 57.3 µM
Excerpt: Drug repurposing or repositioning has been offered as a strategy for drug development in oncology programs. This approach has special potential for childhood cancers and other rare or orphan diseases, where the expected return on new drug development has been a disincentive to pharmaceuticals.
In this project we exploit the poly-pharmacology of drugs to discover new indications via phenotypic screening of a panel of 19 well-characterized cell lines derived from solid tumors seen in children and adolescents. The goal is to identify approved drugs with previously unrecognized anticancer properties that has the potential to reveal new mechanisms and biological processes involved in carcinogenesis or drug resistance. We employed a titration-based paradigm (quantitative high-throughput screening or qHTS), where all compounds were tested at multiple concentrations for their effect on cell viability. Concentration-response curves (CRCs) were derived directly from the primary screen, and both potency and efficacy values were used to identify compounds with robust bioactivity profiles. We screened the NIH Chemical Genomics Center (NCGC) Pharmaceutical Collection (NPC) and Mechanism Interrogation Plate (MIPE) small molecule collections of approved and investigational compounds against these cell lines; and measured metabolically active cells after 48 hours of compound treatment as a proxy for cell viability.
Assay Submitter: Nathalia J. Martinez, National Center for Advancing Translational Sciences, National Institutes of Health, Rockville, MD, USA; email: natalia.martinez@nih.gov
[1] Shen, M et al. Quantitative high-throughput phenotypic screening of pediatric cancer cell lines identifies multiple opportunities for drug repurposing. Oncotarget 2017 Dec 19;9(4):4758-4772. PMID 29435139.
The cells were obtained from University of North Carolina (UNC), Pediatric Preclinical Testing Program (PPT), and Coriell Institute (CI).
qHTS cell viability assay:
Cells were assayed in growth media at a density of 500-1,000 cells/well. Five microliters of cells were dispensed into 1,536-well, white, solid-bottom, TC-treated plates (Greiner Bio One) using a multidrop dispenser and incubated at 37 degrees C, 5% CO2, under a humidified atmosphere for 5 hours. Twenty-three nanoliters of compounds and controls (neutral control DMSO or positive control bortezomib at final concentration of 2.3 µM) were subsequently transferred by Kalypsys pintool. For primary screens, the MIPE collection was tested at 11-point dilutions (final concentrations range from 0.78 nM to 46 µM) and the NPC collection at 8-point dilutions (final concentrations range from 0.59 nM to 46 µM). Compounds tested in follow-up screens were assayed at 11-point dilutions. Cells were incubated for 48 hours, followed by addition of 3 µL of CellTiter-Glo (Promega). After a 15 min incubation at room temperature, samples were analyzed for luminescence intensity using a ViewLux High-throughput CCD imager equipped with clear filters.
For `CC1(C)[C@@H](OC(=O)CCC(=O)O)CC[C@]2(C)[C@H]3C(=O)C=C4[C@@H]5C[C@@](C)(C(=O)O)CC[C@]5(C)CC[C@@]4(C)[C@]3(C)CC[C@@H]12`, the outcome was “inactive”.
With `CCN(CC)CC1CCCCN1CC(=O)N1c2ccccc2C(=O)Nc2cccnc21` (stereo not given) the outcome was “inactive”.
With `CN[C@@H]1[C@@H](O)[C@@H](O[C@@H]2[C@H](O)[C@H](O[C@H]3OC(CN)=CC[C@H]3N)[C@@H](N)C[C@H]2N)OCC1(C)O` (stereo not given in full) the outcome was “inactive”.
For `CCCCCOC(=O)Nc1nc(=O)n([C@@H]2O[C@H](C)[C@@H](O)[C@H]2O)cc1F`, the outcome was “inactive”.
For `COCC(=O)Nc1c(I)c(C(=O)NCC(O)CO)c(I)c(C(=O)N(C)CC(O)CO)c1I` (stereo not given), the outcome was “inactive”.
In the case of `C[C@]1(Cn2ccnn2)[C@H](C(=O)O)N2C(=O)C[C@H]2S1(=O)=O`, the outcome was “inactive”.
For `CC(C)(C)C(=O)OCOC(=O)[C@@H]1N2C(=O)[C@@H](NC(=O)[C@H](N)c3ccccc3)[C@H]2SC1(C)C`, the outcome was “inactive”.
With `CN[C@@H]1[C@H](O)[C@H](NC)[C@H]2O[C@@]3(O)C(=O)C[C@@H](C)O[C@H]3O[C@@H]2[C@H]1O` the outcome was “inactive”.
For `O=C(O)c1cc(=O)c2ccccc2o1`, the outcome was “inactive”.
With `CCCCCCCCCCCCCCCCN` the outcome was “inactive”.
In the case of `Cc1ccc(S(=O)(=O)NC(=O)NC2CCCCC2)cc1`, the outcome was “inactive”.
In the case of `CC(=O)Nc1ccccc1`, the outcome was “inactive”.
With `CCc1nnc(NS(=O)(=O)c2ccc(N)cc2)s1` the outcome was “inactive”.
In the case of `NC(=O)c1ccc([N+](=O)[O-])cc1Cl`, the outcome was “inactive”.
In the case of `O=C(/C=C/c1ccc(O)c(O)c1)O[C@@H]1C[C@@](OC(=O)/C=C/c2ccc(O)c(O)c2)(C(=O)O)C[C@@H](O)[C@@H]1O`, the outcome was “inactive”.
In the case of `Cc1ccc(S(=O)(=O)NC(=O)NC2CCCCCCC2)cc1`, the outcome was “inactive”.
For `NNc1nnc(NN)c2ccccc12`, the outcome was “inactive”.
With `O=C1CC[C@@H](C(=O)O)N1` the outcome was “inactive”.
For `OCc1ccc(Cl)cc1Cl`, the outcome was “inactive”.
With `O=C(/C=C/c1ccccc1)OCc1ccccc1` the outcome was “inactive”.
For `NS(=O)(=O)c1cc2c(cc1C(F)(F)F)NCNS2(=O)=O`, the outcome was “inactive”.
In the case of `NS(=O)(=O)c1cc(-c2nn[nH]n2)c(NCc2cccs2)cc1Cl`, the outcome was “inactive”.
With `C/C(=C(\CCO)SS/C(CCO)=C(\C)N(C=O)Cc1cnc(C)nc1N)N(C=O)Cc1cnc(C)nc1N` the outcome was “inactive”.
For `NCC1CCC(C(=O)Oc2ccc(CCC(=O)O)cc2)CC1` (stereo not given), the outcome was “inactive”.
With `CCCNC(C)(C)COC(=O)c1ccccc1` the outcome was “inactive”.
In the case of `CC[C@]12CCCN3CCc4c(n(c5ccccc45)[C@@](O)(C(=O)OC)C1)[C@@H]32`, the outcome was “inactive”.
In the case of `C[N+]1(C)CCCC(OC(=O)C(O)(c2ccccc2)c2ccccc2)C1` (stereo not given), the outcome was “inactive”.
In the case of `C=CCSCC1Nc2cc(Cl)c(S(N)(=O)=O)cc2S(=O)(=O)N1` (stereo not given), the outcome was “inactive”.
In the case of `CC[C@H](C)[C@H](N)C(=O)O`, the outcome was “inactive”.
For `Nc1ncnc(Nc2ccccc2)n1`, the outcome was “inactive”.
For `CC(C)NC[C@@H](O)COc1ccc(CC(N)=O)cc1`, the outcome was “inactive”.
In the case of `COc1nccnc1NS(=O)(=O)c1ccc(N)cc1`, the outcome was “inactive”.
With `C[C@@H]1CCC[C@H](C)N1` the outcome was “inactive”.
In the case of `COC(=O)N/N=C/c1c[n+]([O-])c2ccccc2[n+]1[O-]`, the outcome was “inactive”.
In the case of `CN1CCCN=C1COC(=O)C(O)(c1ccccc1)C1CCCCC1` (stereo not given), the outcome was “inactive”.
For `C[N+](C)(C)CC[N+]1(C)Cc2c(Cl)c(Cl)c(Cl)c(Cl)c2C1`, the outcome was “inactive”.
For `Cc1ccc2c(c1)c1c3n2CCNC3CCC1` (stereo not given), the outcome was “inactive”.
With `O=C(O)CCC(=O)O` the outcome was “inactive”.
For `O=C(O)CCCCC1CCSS1` (stereo not given), the outcome was “inactive”.
In the case of `O=C(O)c1ccccc1OP(=O)(O)O`, the outcome was “inactive”.
